Out of some 300,000 compounds screened, about 5,200 (1.7%) were called active. This excerpt belongs to a sample that is enriched for actives. Values without a mark were called inactive.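 Rule for the calls: active = mean replicate activation of at least 50% with a set share of replicates each reaching 50%; inconclusive = only one of those two conditions met; inactive = mean below 50% and too few replicates reaching it.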
assay: HSF-1 activators, primary screen, NIH3T3-HGL cells, MG132 stress, luminescence, single point (AID 504408); conditions: NIH3T3-HGL HSF-1 luciferase reporter, MG132, 8 h; at 9 µM; active compounds read high; 100% = twice DMSO control signal;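 note: 0% = median of the neutral control wells and 100% = twice that signal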

SMILES | activation
CCOC(=O)C1=C(c2ccccc2)NC(=O)NC1c1cc(OCC)c(O)c([N+](=O)[O-])c1 (stereo unspecified) | 29.6%
CCOC(=O)C/C(C)=N\Nc1ccc([N+](=O)[O-])cc1[N+](=O)[O-] | 1.63%
COc1cccc(N(CC(=O)N2CCc3ccccc3C2)S(C)(=O)=O)c1 | 69.4% (active)
CCCn1c(C)cc(/C=C(\C#N)C(=O)OCC(=O)N(C)c2c(N)n(Cc3ccccc3)c(=O)[nH]c2=O)c1C | -4.32%
Cc1ccc(NC(=O)c2cccs2)cc1S(=O)(=O)N(C)C | -11.9%
COc1cc(C(=O)N(C)Cc2cccc(OC)c2OC)ccc1OCC(=O)Nc1cccc(C(F)(F)F)c1 | -3.36%
CCN(CC(=O)Nc1cccc(S(=O)(=O)N2CCCCC2)c1)Cc1ccccc1 | 0.93%
CC(Oc1ccc(F)cc1)C(=O)Nc1ccccc1C(=O)NC1CC1 (stereo unspecified) | 6.2%
CC(=NCc1ccc2c(c1)OCO2)C1=C(O)c2ccccc2C1=O | 33.7%
CC(C)(C)S(=O)(=O)c1ccccc1-c1noc(-c2ccccc2)c1C(N)=O | -2.64%
O=C1CC(c2cccc(Cl)c2)CC(O)=C1C=Nc1ccccc1 (stereo unspecified) | 116% (active)
Cc1cc(C)c(-c2csc(NC(=O)CCCc3nc4ccccc4c(=O)[nH]3)n2)c(C)c1 | -6.87%
Cc1ccc(C(=O)CSc2nnc(Cn3nnc4ccccc43)n2C)cc1 | 43.4%
CC(=O)c1sc(N/N=C/c2ccc(C(C)C)cc2)nc1C | 59.6% (active)
CC(=O)NC(Cc1c[nH]c2ccccc12)C(=O)O (stereo unspecified) | 56% (active)
CC(OC(=O)CCC(=O)c1ccccc1)C(=O)Nc1ccc(F)cc1 (stereo unspecified) | -12.9%
CN(C)S(=O)(=O)c1ccc(N2CCCC2)c(C(=O)Nc2ccc(Br)cc2F)c1 | 14.1%
Cc1ccc(OCCNC(=O)CN2C(=O)NC3(CCCC3)C2=O)cc1 | 2.14%
O=C(/C(=C/c1cccc(Cl)c1)c1nc2ccccc2[nH]1)c1ccccc1 | 199% (active)
Cc1ccc(S(=O)(=O)N(Cc2cccc([N+](=O)[O-])c2)C(=O)N2CCN(C)CC2)cc1 | 17.1%
CC(=O)c1ccc(S(=O)(=O)NC2CC(=O)N(c3ccc4c(c3)OCCO4)C2)cc1 (stereo unspecified) | 8.08%
CCOc1ccc(/C=C/C(=O)OCC(=O)c2ccccc2OC)cc1OC | 1.42%
O=C(Nn1c(-c2ccccc2)nc2ccccc2c1=O)c1ccc([N+](=O)[O-])cc1 | 19.1%

SMILES | activation
CCn1c2ccccc2c2cc(NC(=O)COC(=O)c3ccccc3Br)ccc21 | 15.8%
Cc1ccc(-c2csc(-c3c[nH]c4ccccc34)n2)cc1 | 62% (active)
Cc1ccc2nc(NC(=O)CSc3nc(=O)n(CCCN(C)C)c4c3CCC4)sc2c1 | 2.36%
Cc1nn(-c2ccccc2)c2sc(C(=O)N(Cc3ccco3)C(C)C(=O)NC(C)(C)C)cc12 (stereo unspecified) | 91.4% (active)
Cc1ccc(F)c(NC(=O)CCOc2ccccc2C)c1 | 7.19%
CC(=O)Nc1ccc(N2C(=O)C3C4C=CC(CC4)C3C2=O)cc1 (stereo unspecified) | 6.25%
CC(C)OC(=O)c1ccc(COc2ccc3ccc(=O)oc3c2)o1 | 65.7% (active)
CCOC(=O)C1=C(c2ccc(OC)cc2)C(=O)c2ccccc2C1=O | 82.9% (active)
O=c1oc2ccccc2cc1-c1csc(Nc2ccc(O)cc2)n1 | 125% (active)
COc1ccc2c(c1)C(=O)Nc1cc(Cl)ccc1N2 | 12.2%
Cc1ccc(CSCC(=O)N(C)CC(=O)Nc2ccc(C)cc2)cc1 | -77.8%
Cn1c(SCC(=O)c2ccccc2)ncc(C(=O)Nc2ccc(F)cc2)c1=O | 9.37%
Cc1cc(O)c(Sc2ccccc2)c(=O)o1 | -2.42%
COc1cccc(N(CC(=O)Nc2cccc(N(C)S(C)(=O)=O)c2)S(C)(=O)=O)c1 | 12.3%
O=C(COC(=O)c1ccccn1)NNC(=O)c1ccc([N+](=O)[O-])cc1 | 5.44%
CCOc1ccc(S(=O)(=O)N2CCC(C(=O)OCc3ccc(OC)cc3)CC2)cc1 | 10.2%
COc1ccc(OCCCC(=O)OC(C)C(=O)Nc2ccccc2[N+](=O)[O-])cc1 (stereo unspecified) | 10.9%
COc1ccccc1-n1ccnc(SCC(=O)NC2CCCCC2)c1=O | -0.123%
Cc1ccc(O)c(NC(=O)c2cc(-c3ccco3)on2)c1 | 113% (active)
N#CC1(NC(=O)COC(=O)CSc2ccc(F)cc2)CCCCC1 | 0.517%
O=C(Nc1c(Br)cc2c(c1Br)Cc1ccccc1-2)C(F)(F)F | -5.38%
O=C(OCC(=O)N1CCCC1=O)c1cc(S(=O)(=O)N2CCOCC2)ccc1Cl | -4.42%
CCOC(=O)c1c(C)nc2c(c1C)c(=O)oc1ccccc12 | 36.6%

SMILES | activation
Cc1c(C)n2c(SCC(=O)NC3CCCC3)nnc2[nH]c1=O | -15.2%
COc1ccc(-c2c(C#Cc3ccccc3)c3ccccc3n2C)cc1 | 64.2% (active)
CCOc1ccc(C(C)=O)cc1COC(=O)CN1C(=O)NC2(CCCC2)C1=O | -13.7%
Cc1ccc(O)c(CNc2nc3ccccc3[nH]2)c1 | 83.1% (active)
O=c1oc(/C=C/c2ccccc2)nc2ccccc12 | -13.5%
CC(=O)NC(Cc1c[nH]c2ccccc12)C(=O)NCCc1ccccc1 (stereo unspecified) | -11.2%
COc1cc(OC)nc(S(C)(=O)=O)n1 | -10.3%
Cc1ccc(C)c(NC(=O)COC(=O)Cn2c(C)csc2=O)c1 | -8.55%
Cc1cccc(N2C(=O)SC(N(CC(=O)O)c3cccc(C)c3)C2=O)c1 (stereo unspecified) | 17.2%
CC1(C)O[C@@H]2CC3C4C[C@H](F)C5=CC(=O)C=CC5(C)C4C(O)CC3(C)[C@]2(C(=O)CO)O1 (stereo partly specified) | -43.8%
CCCc1cc(-c2nc(-c3ccc(C)cc3)cs2)ccn1 | 7.82%
CCc1c(C)sc(NC(=O)c2cccs2)c1C(N)=O | 39.5%
Cc1ccc(S(=O)(=O)NCCC(=O)OCC(=O)N(C)c2ccccc2)cc1 | 2.24%
S=C(c1ccccc1)N1CCCC1 | 0.831%
COc1ccc(Cc2nnc(SCC(=O)Nc3ccc(C)c(Cl)c3)[nH]c2=O)cc1 | -4.89%
Cc1cccc(N2CC(C(=O)Nc3ccccc3N3CCCC3)CC2=O)c1C (stereo unspecified) | -9.91%
Cc1cc(=O)[nH]c(SCC(=O)Nc2ccc(Br)cc2)n1 | 2.91%
CCC(=O)NC(=Nc1nc2ccccc2s1)NC(=O)CC | 60.3% (active)
COc1ccc(C2=NN(C(=O)CCC(=O)O)C(c3cccs3)C2)cc1OC (stereo unspecified) | -7.93%
COc1ccc(/C=C(\C#N)C(=O)OCC(=O)N(C)C2CCS(=O)(=O)C2)cc1 (stereo unspecified) | -4.8%
CC(=O)NCCc1nc2cc(NC(=O)c3ccccc3)ccc2n1C | -16.5%
FC(F)Oc1ccc(NC(=S)NCc2ccco2)cc1Cl | 7.43%
CCC(C)c1ccccc1N1CC(C(=O)N2CCN(S(=O)(=O)c3ccc(F)cc3)CC2)CC1=O (stereo unspecified) | 7.61%

SMILES | activation
O=C(N/N=C/c1cc(Br)c(O)c([N+](=O)[O-])c1)C(O)(c1ccccc1)c1ccccc1 | 3.81%
COc1ccc2c(c1)O/C(=C\c1ccccc1O)C2=O | 61.8% (active)
O=C(Nc1ccncc1)c1ccc([N+](=O)[O-])cc1Cl | 23.1%
COc1ccc(C2CC(c3cccs3)=NN2c2ccccc2)cc1 (stereo unspecified) | 67.4% (active)
O=C(OCc1ccc(-c2ccccc2)cc1)c1cccc(O)c1 | 6.99%
O=C(CCCN1C(=O)/C(=C\c2ccco2)SC1=S)Nc1cccc2ccccc12 | 14.2%
CCCCn1c(N)c(N(CCC(C)C)C(=O)c2ccc(COc3ccccc3)o2)c(=O)[nH]c1=O | 7.06%
COc1cc(/C=N/Nc2nc3ccccc3s2)ccc1O | 193% (active)
Cc1ccc(S(=O)(=O)n2cccc2CO)cc1 | 3.66%
COc1ccc(-c2csc(-c3cccs3)n2)cc1OC | 19.1%
CCCCn1c(N)c(N(CC(C)C)C(=O)c2ccc(Br)o2)c(=O)[nH]c1=O | -5.41%
O=[N+]([O-])C(=c1ccc2c(c1)N1C3=C(CCCC3)CC3CCCCC31N=2)[N+](=O)[O-] (stereo unspecified) | 74.2% (active)
CCN(C(=O)COC(=O)c1sccc1C)c1c(N)n(Cc2ccccc2)c(=O)[nH]c1=O | -3.51%
Nn1cnnc1N/N=C/c1cc([N+](=O)[O-])c(Cl)cc1Cl | 56.4% (active)
O=C(CN1CCOCC1)Nc1cccc([N+](=O)[O-])c1 | 8.61%
COc1ccc(Cl)cc1NC(=O)CCN1CCOCC1 | -5.06%
CCCNC(=O)CCn1cc(-c2ccc(OC)cc2)nc1CCN | -10.4%
CCOc1ccc(/C=C/C(=O)N(CC)CC(=O)NCc2cccs2)cc1OC | -14%
COc1ccc(NC(=O)CCC(=O)N2CCN(S(=O)(=O)c3ccc(C)cc3)CC2)c(OC)c1 | -9.72%
O=C(Cc1ccc(Br)cc1)NCCc1ccccc1 | 18.4%
Cc1ccc(Cc2nnc(SCC(=O)Nc3ccc(C)cc3C)[nH]c2=O)cc1 | 0.586%
COc1ccc(C(=O)CCC(=O)Nc2cccnc2)c(OC)c1 | 11.9%

Reference: PubChem BioAssay AID504408 (Broad Institute, 2011)
